In PubChem BioAssay (Tox21):
Results filed as inconclusive are left out. A call without a number means that no potency is given here. Active and inactive are the calls of the source. Unless noted, calls follow the shape of the dose curve; as a rule, active = well fitted curve in the direction sought with a large enough effect in the repeat runs; inconclusive = weak or mixed curves; inactive = no such curve, though single readings can be large; an effect the other way counts as inactive or inconclusive.

Legend:
[1] = target: Acetylcholinesterase (Homo sapiens) (UniProt P22303); test: Acetylcholinesterase (AChE) small molecule antagonists: fluorescence cell-based qHTS assay (AID 1347398; calls by dose curve; also: nearly all actives have a fitted effect of over 50% in size; also: potency is read from the fitted curve at half-maximal effect); conditions: Potency: AChE activity; outcome: AChE activity
Acetylcholinesterase (Homo sapiens), sequence (P22303 whole entry, looked up): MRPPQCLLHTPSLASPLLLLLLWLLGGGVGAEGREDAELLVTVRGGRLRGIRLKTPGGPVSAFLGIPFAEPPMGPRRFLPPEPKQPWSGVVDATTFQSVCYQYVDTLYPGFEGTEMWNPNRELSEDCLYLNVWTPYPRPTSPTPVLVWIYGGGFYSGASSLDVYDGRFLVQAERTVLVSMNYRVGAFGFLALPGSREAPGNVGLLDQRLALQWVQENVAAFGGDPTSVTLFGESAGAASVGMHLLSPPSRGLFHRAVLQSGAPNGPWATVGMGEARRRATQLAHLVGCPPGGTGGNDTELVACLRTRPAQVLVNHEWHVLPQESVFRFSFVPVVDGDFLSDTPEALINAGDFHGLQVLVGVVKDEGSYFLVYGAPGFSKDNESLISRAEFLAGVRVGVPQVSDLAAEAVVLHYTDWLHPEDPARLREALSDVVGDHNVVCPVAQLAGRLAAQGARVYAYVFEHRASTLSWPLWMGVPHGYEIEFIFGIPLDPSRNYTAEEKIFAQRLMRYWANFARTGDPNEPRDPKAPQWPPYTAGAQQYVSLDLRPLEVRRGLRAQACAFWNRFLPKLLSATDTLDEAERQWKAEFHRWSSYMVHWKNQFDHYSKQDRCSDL
Method in brief: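 Cellular AChE inhibition: SH-SY5Y cells treated with test chemical for 30 min at 37 C, then acetylthiocholine hydrolysis followed over 40 min at room temperature via thiocholine-reactive Thiolite Green fluorescence (490/520 nm).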

[2] = target: Acetylcholinesterase (Homo sapiens) (UniProt P22303); test: Acetylcholinesterase (AChE) small molecule antagonists: enzyme-based qHTS assay with human liver microsomes (AID 1347399; calls by dose curve; also: nearly all actives have a fitted effect of over 60% in size); conditions: Potency: qHTS inhibition; outcome: qHTS inhibition
Method in brief: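 Recombinant human AChE (50 mU/mL in the enzyme mix) and human liver microsomes (0.25 mg/mL final) were preincubated with compound and NADPH (0.25 mg/mL final) for 30 min at 37 C. Acetylthiocholine/DTNB was then added; thiocholine was read colorimetrically after 10 min at room temperature.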

[3] = qHTS assay for small molecule agonists of the p53 signaling pathway (AID 651631; calls by dose curve; also: nearly all actives have a fitted effect of over 15% in size)
Method in brief: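 We treat p53RE-bla HCT-116 cells with compounds for 16 h at 37 °C, add LiveBLAzer B/G FRET substrate for 2 h at room temperature, and measure fluorescence intensity.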

Aromatase (Homo sapiens) = Aromatase (Homo sapiens) (UniProt P11511); test: qHTS assay to identify aromatase inhibitors (AID 743083); also: series mostly up to about 70 µM; nearly all actives have a fitted effect of over 55% in size
Aromatase (Homo sapiens), sequence (P11511 whole entry, looked up): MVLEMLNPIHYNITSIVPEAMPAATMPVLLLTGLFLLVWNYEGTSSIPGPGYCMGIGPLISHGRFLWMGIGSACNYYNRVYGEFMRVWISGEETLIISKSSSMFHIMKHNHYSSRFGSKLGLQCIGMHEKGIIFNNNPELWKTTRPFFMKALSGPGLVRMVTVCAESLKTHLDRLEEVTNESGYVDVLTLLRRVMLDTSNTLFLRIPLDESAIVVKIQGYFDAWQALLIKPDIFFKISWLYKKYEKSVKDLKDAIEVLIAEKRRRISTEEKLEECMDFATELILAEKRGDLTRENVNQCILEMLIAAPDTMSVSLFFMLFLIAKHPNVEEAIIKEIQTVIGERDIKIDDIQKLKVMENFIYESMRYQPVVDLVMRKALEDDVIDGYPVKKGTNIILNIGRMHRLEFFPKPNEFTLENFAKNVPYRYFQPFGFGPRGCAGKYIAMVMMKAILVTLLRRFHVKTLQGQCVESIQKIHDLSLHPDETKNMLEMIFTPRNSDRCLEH

[4] = qHTS assay for small molecules that induce genotoxicity in human embryonic kidney cells expressing luciferase-tagged ATAD5 (AID 651632); also: nearly all actives have a fitted effect of over 15% in size
Method in brief: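 A rise in luciferase signal from ATAD5-tagged HEK293T cells marks genetic stress. Cells were exposed to compounds for 16 hr at 37C, 5% CO2, then luciferase was quantified after a 30 min room-temperature incubation with Amplite.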

[5] = qHTS assay for small molecule agonists of the p53 signaling pathway - cell viability (AID 651633; calls by dose curve;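 also: p53RE-bla HCT reporter cells with a stable beta-lactamase p53 reporter; series mostly up to about 83 µM; nearly all actives have a fitted effect of over 30% in size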)
Method in brief: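 p53RE-bla cells, seeded at 4,000 per well and rested 5 h at 37 C/5% CO2, received compounds in DMSO for 16 h at 37 C. CellTiter-Glo was then added, and luminescence was read after 30 min at room temperature to gauge cytotoxicity.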

[6] = qHTS assay for small molecules that induce genotoxicity in human embryonic kidney cells expressing luciferase-tagged ATAD5 - cell viability (AID 651634; calls by dose curve; also: nearly all actives have a fitted effect of over 25% in size)
Method in brief: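 Cytotoxicity counter-readout: after 15.5 hr compound treatment at 37C, live-cell protease activity in ATAD5-luciferase HEK293T cells measured by CellTiter-Fluor fluorescence, 30 min development at 37C.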

[7] = qHTS assay for small molecule disruptors of the mitochondrial membrane potential - cell viability (AID 720634; calls by dose curve;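 also: human HepG2 liver cancer cells; series mostly up to about 83 µM; nearly all actives have a fitted effect of over 20% in size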)
Method in brief: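 Cytotoxicity was quantified from ATP content by CellTiter-Glo luminescence in the same wells as the MMP dye read-out. HepG2 (2,000 cells/well) were plated overnight and exposed to compounds for 1 hr at 37 C.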

[8] = qHTS assay to test for compound auto fluorescence at 590 nm (red) in HepG2 cells (AID 720674)
Method in brief: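 Compound auto-fluorescence is scored relative to Rose Bengal sodium, measured at 540/590 nm in live HepG2 cultures after 1 hr compound contact (37 C, 5% CO2).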

[9] = qHTS assay to test for compound auto fluorescence at 590 nm (red) in HEK293 cells (AID 720679)
Method in brief: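 Intensity at 540nm excitation and 590nm emission is reported as Rose Bengal sodium-equivalent autofluorescence. Measurements followed overnight exposure (37C, 5% CO2) of HEK293 cells, 2,000 per well, to 23 nL compound.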

[10] = qHTS assay to test for compound auto fluorescence at 460 nm (blue) in HEK293 cell free culture (AID 720681)
Method in brief: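 Test compounds were pinned into cell-free culture medium (DMEM with 10% FBS) and fluorescence was read directly at Ex/Em 405/460 nm. Signals were expressed as fluorescence equivalents of triamterene, with DMSO vehicle as control.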

[11] = qHTS assay to test for compound auto fluorescence at 535 nm (green) in HEK293 cell free culture (AID 720682)
Method in brief: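 Green-channel intensity (Ex/Em 485/535 nm) was recorded from compound-treated wells containing only DMEM with 10% FBS. Fluorescein provided the equivalency standard.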

[12] = qHTS assay to test for compound auto fluorescence at 590 nm (red) in HEK293 cell free culture (AID 720683)
Method in brief: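 Tox21 10K library compounds were pinned into cell-free DMEM with 10% FBS and fluorescence was read at excitation 540 nm. Activity is expressed as Rose Bengal sodium equivalency.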

[13] = qHTS assay to test for compound auto fluorescence at 590 nm (red) in HepG2 cell free culture (AID 720684)
Method in brief: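 Readout: intrinsic compound fluorescence at 590 nm emission after 540 nm excitation, scaled to Rose Bengal sodium. Matrix was cell-free MEM with 10% FBS; DMSO vehicle wells served as control.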

[14] = qHTS assay to test for compound auto fluorescence at 535 nm (green) in HepG2 cell free culture (AID 720686)
[15] = qHTS assay to test for compound auto fluorescence at 460 nm (blue) in HepG2 cells (AID 720687)
Method in brief: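 Cells (2,000/well in MEM with 10% FBS) attached overnight at 37 C, then were exposed to compound or DMSO for 1 hr at 37 C, 5% CO2. Fluorescence read at Ex/Em 405/460 nm, expressed as triamterene-equivalent signal.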

[16] = qHTS assay to identify small molecule antagonists of the glucocorticoid receptor (GR) signaling pathway - cell viability counter screen (AID 720693); also: nearly all actives have a fitted effect of over 55% in size
[17] = qHTS assay for identifying genotoxic compounds that show differential cytotoxicity against isogenic chicken DT40 cell lines with known DNA damage response pathways - wild type cell line (AID 743012); also: potency is read from the fitted curve at half-maximal effect; nearly all actives have a fitted effect of over 60% in size
Method in brief: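 Viability by ATP luminescence (CellTiter-Glo, 30 min RT) after 40 h compound treatment at 37 C/5% CO2, using 300 parental DNA repair-proficient DT40 cells per well.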

[18] = qHTS assay for identifying genotoxic compounds that show differential cytotoxicity against isogenic chicken DT40 cell lines with known DNA damage response pathways - Rev3 mutant cell line (AID 743014); also: potency is read from the fitted curve at half-maximal effect; nearly all actives have a fitted effect of over 55% in size
[19] = qHTS assay for identifying genotoxic compounds that show differential cytotoxicity against isogenic chicken DT40 cell lines with known DNA damage response pathways - Rad54/Ku70 mutant cell line (AID 743015); also: potency is read from the fitted curve at half-maximal effect; nearly all actives have a fitted effect of over 60% in size
[20] = qHTS assay to identify small molecule antagonists of the androgen receptor (AR) signaling pathway - cell viability counter screen (AID 743033; also: nearly all actives have a fitted effect of over 45% in size)
[21] = qHTS assay to identify small molecule antagonists of the androgen receptor (AR) signaling pathway using the MDA cell line - cell viability counter screen (AID 743041; also: nearly all actives have a fitted effect of over 45% in size)
Method in brief: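 qHTS viability read-out; MDA-kb2 AR-luc; R1881-stimulated; 16 h exposure at 37C, 0% CO2; CellTiter-Fluor, 30 min; fluorescence intensity.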

[22] = qHTS assay to identify small molecule antagonists of the thyroid receptor (TR) signaling pathway - cell viability counter screen (AID 743064); also: potency is read from the fitted curve at half-maximal effect; nearly all actives have a fitted effect of over 50% in size
Method in brief: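 In rat pituitary GH3.TRE-Luc reporter cells co-exposed to compound and 1 nM T3 for 23.5 h, cytotoxicity was assessed with CellTiter-Fluor in the same wells, read by fluorescence.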

[23] = qHTS assay to identify small molecule antagonists of the thyroid receptor (TR) signaling pathway (AID 743065); also: potency is read from the fitted curve at half-maximal effect; nearly all actives have a fitted effect of over 55% in size
Method in brief: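 GH3.TRE-Luc rat pituitary cells carrying two TR response elements driving luciferase were plated for 4 h, given compound plus 1 nM T3 (final), and incubated 23.5 h at 37 C. ONE-Glo luminescence measured reporter inhibition; CellTiter-Fluor fluorescence tracked cytotoxicity.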

[24] = test system: thyroid hormone receptor (rat, GH3 cells); test: qHTS assay to identify small molecule agonists of the thyroid receptor (TR) signaling pathway (AID 743066; calls by dose curve)
[25] = qHTS assay to identify small molecule antagonists of the estrogen receptor alpha (ER-alpha) signaling pathway using the BG1 cell line - cell viability counter screen (AID 743081);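 also: compound given together with 17beta-estradiol as the ER stimulus; series mostly up to about 70 µM; nearly all actives have a fitted effect of over 45% in size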
[26] = target: Aryl hydrocarbon receptor (Homo sapiens) (UniProt P35869); test: qHTS assay to identify small molecule that activate the aryl hydrocarbon receptor (AhR) signaling pathway (AID 743085);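 also: HG2L7.5c1 human HepG2 liver cells with stably integrated DRE-driven firefly reporter; series mostly up to about 70 µM; nearly all actives have a fitted effect of over 15% in size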
Aryl hydrocarbon receptor (Homo sapiens), sequence (P35869 whole entry, looked up): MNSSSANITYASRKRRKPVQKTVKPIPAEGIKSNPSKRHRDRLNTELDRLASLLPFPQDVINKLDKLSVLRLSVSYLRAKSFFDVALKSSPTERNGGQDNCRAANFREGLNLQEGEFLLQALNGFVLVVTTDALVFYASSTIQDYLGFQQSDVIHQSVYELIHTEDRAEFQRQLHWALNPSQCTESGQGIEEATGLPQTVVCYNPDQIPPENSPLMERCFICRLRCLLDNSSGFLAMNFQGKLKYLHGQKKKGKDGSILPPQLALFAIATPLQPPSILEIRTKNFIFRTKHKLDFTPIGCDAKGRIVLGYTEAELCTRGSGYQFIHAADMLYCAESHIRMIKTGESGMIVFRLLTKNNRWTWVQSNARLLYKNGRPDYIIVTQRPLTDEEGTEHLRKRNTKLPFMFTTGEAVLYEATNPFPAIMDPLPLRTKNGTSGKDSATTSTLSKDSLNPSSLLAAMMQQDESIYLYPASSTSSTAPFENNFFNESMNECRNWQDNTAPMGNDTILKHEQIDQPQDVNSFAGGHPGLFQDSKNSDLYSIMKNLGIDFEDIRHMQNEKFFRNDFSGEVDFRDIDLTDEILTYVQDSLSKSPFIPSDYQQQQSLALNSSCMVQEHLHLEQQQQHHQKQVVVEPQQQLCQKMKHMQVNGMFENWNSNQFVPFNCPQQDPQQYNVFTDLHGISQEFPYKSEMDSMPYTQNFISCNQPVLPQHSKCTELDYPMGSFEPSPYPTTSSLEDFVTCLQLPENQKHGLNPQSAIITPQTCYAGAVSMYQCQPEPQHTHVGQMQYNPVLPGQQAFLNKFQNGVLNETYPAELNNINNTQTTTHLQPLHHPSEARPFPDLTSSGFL
Method in brief: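 AhR agonist activity is inferred from enhanced light output of a DRE-controlled firefly luciferase reporter in HepG2 cells, measured with ONE-Glo following 24 h treatment at 37C.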

**Q.** For CCOc1ccc(Cc2nccc3cc(OCC)c(OCC)cc23)cc1OCC, which Potency [1] is on record?
**A.** Its Potency is 15.5 µM (active).

**Q.** And the Potency [2]?
**A.** The Potency was “inactive”.

**Q.** Which Potency [1] does the source give for CCNS(=O)(=O)c1ccc(C)cc1 here?
**A.** Its Potency is “inactive”.

**Q.** Which Potency [3] does the source give for Nc1ncnc2c1ncn2CCOCP(=O)(O)O here?
**A.** The Potency was “inactive”.

**Q.** What about the Potency (Aromatase (Homo sapiens)) of the same compound?
**A.** The Potency was “inactive”.

**Q.** With CCC(=O)O[C@](Cc1ccccc1)(c1ccccc1)[C@H](C)CN(C)C as the compound, how does the Potency [3] read?
**A.** Its Potency is “inactive”.

**Q.** What about the outcome [4] of the same compound?
**A.** Its outcome is “inactive”.

**Q.** And the Potency [5]?
**A.** The Potency was “inactive”.

**Q.** What about the Potency [6] of the same compound?
**A.** Its Potency is “inactive”.

**Q.** And the outcome [7]?
**A.** The outcome was “inactive”.

**Q.** What about the outcome [8] of the same compound?
**A.** Its outcome is “inactive”.

**Q.** And the outcome [9]?
**A.** Its outcome is “inactive”.

**Q.** And the outcome [10]?
**A.** Its outcome is “inactive”.

**Q.** And the outcome [11]?
**A.** Its outcome is “inactive”.

**Q.** And the outcome [12]?
**A.** Its outcome is “inactive”.

**Q.** What about the outcome [13] of the same compound?
**A.** The outcome was “inactive”.

**Q.** What about the outcome [14] of the same compound?
**A.** Its outcome is “inactive”.

**Q.** And the outcome [15]?
**A.** The outcome was “inactive”.

**Q.** What about the Potency [16] of the same compound?
**A.** Its Potency is “inactive”.

**Q.** What about the Potency [17] of the same compound?
**A.** The Potency was 38 µM (active).

**Q.** What about the Potency [18] of the same compound?
**A.** The Potency was 60.3 µM (active).

**Q.** What about the Potency [19] of the same compound?
**A.** Its Potency is 67.6 µM (active).

**Q.** What about the Potency [20] of the same compound?
**A.** The Potency was “inactive”.

**Q.** And the outcome [21]?
**A.** Its outcome is “inactive”.

**Q.** And the Potency [22]?
**A.** The Potency was 26.9 µM (active).

**Q.** And the Potency [23]?
**A.** Its Potency is 53.7 µM (active).

**Q.** What about the outcome [24] of the same compound?
**A.** Its outcome is “inactive”.

**Q.** And the Potency [25]?
**A.** The Potency was “inactive”.

**Q.** With C[C@@H]1O[C@@H]1P(=O)(O)O as the compound, how does the outcome [26] read?
**A.** Its outcome is “inactive”.

**Q.** For COc1ccc2cc(S(=O)(=O)N[C@H](CC(=O)N[C@H](Cc3ccc(CN4[C@H](C)CCC[C@@H]4C)cc3)C(=O)N(C)C(C)C)c3ccc4c(c3)OCO4)ccc2c1, which Potency [2] is on record?
**A.** Its Potency is “inactive”.

**Q.** With C=CC(=O)OCCN(CC)CC as the compound, how does the Potency [2] read?
**A.** Its Potency is “inactive”.

**Q.** Which Potency [2] does the source give for COc1cc(C(=O)NCc2ccc(OCCN(C)C)cc2)cc(OC)c1OC here?
**A.** Its Potency is “inactive”.

**Q.** Which Potency (Aromatase (Homo sapiens)) does the source give for O=[N+]([O-])O[C@@H]1CO[C@H]2[C@@H]1OC[C@@H]2O here?
**A.** Its Potency is “inactive”.

**Q.** What about the outcome [26] of the same compound?
**A.** Its outcome is “inactive”.
